Most compounds without a hit are left out; they make up all but 19% or so of the library.
DT40 TDP1 no CPT – qHTS for Inhibitors of human tyrosyl-DNA phosphodiesterase 1 (TDP1): qHTS in cells in absence of CPT | 420,000 tested, 15% active | DT40 Tdp1-/- hTDP1 cells, no CPT, ATP luminescence, 48 h | Potency, µM (titrated, usually from 46.2 µM), inactives show at the top dose activity change, negative = growth inhibition, hits mostly inhibitors | AID 686978, 2013; note: potency is the fitted concentration of half-maximal effect; % is set by controls: 0 for no effect and ±100 for the full control effect; nearly all actives have a fitted effect of over 55% in size
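Chicken DT40 Tdp1-/- cells stably complemented with human TDP1 were seeded at 400 cells/well with DMSO in place of 20 nM camptothecin. After compound pinning, cells grew at least 48 hr at 37 °C; viability read by CellTiter-Glo luminescence.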
IL-1B inflam inh – blocks inflammasome-driven IL-1 beta release; 360,000 tested, 4.7% active; AID 743279; THP-1 LPS/ATP IL-1B secretion, AlphaLISA, 16 h; active compounds read low; activity change, % at 57.5 µM; in the data active = activity change below about -50%; inconclusive = mostly about -30% to -49%; note: % is set by controls: 0 for no effect and ±100 for the full control effect
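Secreted IL-1B measured by AlphaLISA bead assay after 16 h compound exposure of THP-1 cells; compounds (final up to 57.5 uM) added 1 h before LPS (250 ng/mL) and ATP (1.25 mM) stimulation; lower signal means less secretion.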
TDP1 cell CPT – growth inhibition of DT40 Tdp1-/-;hTDP1 cells with camptothecin (screen for TDP1 inhibitors); chicken DT40 Tdp1-/-;hTDP1 cells + 20 nM CPT, ATP luminescence, 48 h; Potency, µM (doses to about 46.2 µM), for inactives: top-dose activity change, negative = growth inhibition, usual class: inhibitors; 420,000 tested, 12% active; note: potency is the fitted concentration of half-maximal effect; % is set by controls: 0 for no effect and ±100 for the full control effect; nearly all actives have a fitted effect of over 55% in size
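Chicken DT40 Tdp1-/- cells stably complemented with human TDP1 were seeded at 400 cells/well in medium containing 20 nM camptothecin, exposed to pin-transferred compounds, and grown at 37 °C for at least 48 hr. Viability was read as ATP luminescence.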
ASM inhibitor – inhibitors of human secretory acid sphingomyelinase; Potency, µM (top dose mostly 57.5 µM), inactives show at the top dose activity change, negative = inhibition, hits mostly inhibitors; 340,000 tested, 0.006% active; placental ASM, HMU-PC fluorogenic substrate, 60 min; P17405; note: potency is the fitted concentration of half-maximal effect
Target sequence (P17405 47-631 limits assumed): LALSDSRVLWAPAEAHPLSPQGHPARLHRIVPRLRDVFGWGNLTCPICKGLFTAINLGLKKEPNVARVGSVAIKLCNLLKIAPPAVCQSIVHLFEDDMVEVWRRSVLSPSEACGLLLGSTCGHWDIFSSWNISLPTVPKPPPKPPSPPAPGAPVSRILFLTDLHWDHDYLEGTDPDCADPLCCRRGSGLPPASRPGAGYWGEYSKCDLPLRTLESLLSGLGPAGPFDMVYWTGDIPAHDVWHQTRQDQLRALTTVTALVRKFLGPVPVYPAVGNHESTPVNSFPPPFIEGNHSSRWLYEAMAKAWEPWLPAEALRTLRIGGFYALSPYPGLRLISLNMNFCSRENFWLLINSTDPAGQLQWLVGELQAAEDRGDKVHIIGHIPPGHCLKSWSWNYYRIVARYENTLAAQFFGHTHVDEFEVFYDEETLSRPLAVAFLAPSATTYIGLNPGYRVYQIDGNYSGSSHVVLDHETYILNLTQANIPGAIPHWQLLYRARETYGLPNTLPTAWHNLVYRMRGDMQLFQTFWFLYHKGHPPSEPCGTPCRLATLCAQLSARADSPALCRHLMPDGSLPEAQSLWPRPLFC
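Fluorogenic HMU-PC substrate (9 uM final) is turned over by placental ASM in 60 min at 37 C after a 10 min compound preincubation. Reaction ended by alkaline stop (pH 10), with fluorescence read at 386/447 nm.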
HepG2 tox – HepG2 cytotoxicity, counter-screen for TGF-b inhibitors; HepG2 CAGA-GFP viability, ATP luminescence, 18 h; Potency, µM (titrated, usually from 46.1 µM), for inactives: at the top dose activity change, negative = cytotoxicity, usual class: cytotoxic; AID 588856; 410,000 tested, 0.76% active; note: potency is the fitted concentration of half-maximal effect
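HepG2 CAGA-GFP cells (1000/well, DMEM with 1% FBS) received compound, then TGF-beta at 500 pg/mL final, and were incubated 18 hours at 37 degrees C. Viability was read by CellTiter-Glo luminescence. Media-only wells were set as complete cell-killing and DMSO as no toxicity.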
TGFb inhibitor – inhibitors of TGF-b signaling; HepG2 CAGA-GFP TGF-b/SMAD3 reporter, GFP fluorescence, 18 h; TGF-beta stimulated, 500 pg/mL final; Potency, µM (doses to about 46.1 µM), inactives show top-dose activity, negative = inhibition, usual class: inhibitors; 410,000 tested, 1.2% active; note: potency is the fitted concentration of half-maximal effect; % is set by controls: 0 for no effect and ±100 for the full control effect; nearly all actives have a fitted effect of over 65% in size
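Cell-based qHTS in HEPG2 carrying a CAGA-GFP Smad reporter; compounds added before 500 pg/mL final TGF-beta, 18 h incubation at 37 degrees C, GFP fluorescence quantified per cell by imaging cytometry.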
* marks the source's active call; other numbers are inactive results; ? = inconclusive; / = no result given. Unless noted, calls come from the whole dose curve; as a rule, active = well fitted curve in the direction sought with a large enough effect; inconclusive = small, poorly fitted or top-dose-only effect, or another doubt; inactive = no such curve, though single readings can be large; an effect the other way counts as inactive or inconclusive.

SMILES	DT40 TDP1 no CPT	IL-1B inflam inh	TDP1 cell CPT	ASM inhibitor	HepG2 tox	TGFb inhibitor
N#CCC(=O)N/N=C\c1ccccc1OC/C=C/c1ccccc1	4.1µM*	-28	5.8µM*	-7%	-1%	-11%
CC(=O)NC(=O)c1ccc(-c2ccc(Cl)cc2)o1	-18%	-25	-12%	3%	0%	-11%
COc1ccc(S(=O)(=O)Nc2cccc3c2O[C@H](CN(C)Cc2ccc(Cl)c(Cl)c2)[C@@H](C)CN([C@H](C)CO)C3=O)cc1	18µM*	-56*	21µM*	-3%	-5%	?
COc1ccc(-c2nc3scc(CCNC(=O)c4cccc(Br)c4)n3n2)cc1	26µM*	/	?	/	-21%	?
CCC1(c2ccccc2)NC(=O)N(CC(=O)Nc2cccc(S(=O)(=O)N3CCCC3)c2)C1=O (stereo not given)	-18%	3	?	1%	1%	-4%
Cc1ccc(S(=O)(=O)N2CCN(C(=O)CN3CCOCC3)C2c2ccccc2)cc1 (stereo not given)	16µM*	-2	?	7%	-33%	-14%
Cc1cccc(NC(=S)NC(=O)c2cc(-c3ccccc3)nc3ccccc23)c1	?	15	20µM*	-15%	-14%	-6%
COC(=O)c1cnc(N)s1	-12%	2	-10%	6%	10%	0%
CC(CN1CCN(C/C=C/c2ccccc2)CC1)c1ccccc1 (stereo not given)	-6%	5	-7%	0%	-2%	3%
C=CC[C@H](CC(=O)NCCO)C(=O)N[C@H](COC(=O)[C@@H](CC=C)Cc1ccc(F)cc1)Cc1ccccc1	?	-1	?	0%	-1%	-25%
CCn1c(CNC(=O)C23CC4CC(CC(C4)C2)C3)nnc1SCC(=O)Nc1ccccc1	?	/	-19%	/	-16%	-26%
COc1ccc(C(=O)Nc2nc3n(n2)C(c2ccc(F)cc2)C=C(c2ccc(Cl)cc2)N3)cc1 (stereo not given)	7.3µM*	/	15µM*	/	-5%	35%
COc1ccc(N2CCN(C(=O)Cn3cnc4c(cnn4-c4ccc(C)cc4)c3=O)CC2)cc1	9%	19	15%	1%	4%	3%
CS(=O)(=O)Nc1cccc(-c2cnc3ccccc3n2)c1	21µM*	-14	-6%	0%	-5%	-2%
CC(=O)N1c2nc(-c3ccco3)nn2C2(CCCCC2)[C@@H]2CCCC[C@@H]21	?	/	?	/	-19%	-2%
BrC(=C\c1ccccc1)/C=N/Nc1nc2ccccc2[nH]1	?	-29	18µM*	-10%	12%	?
CC[n+]1c(C)n(C)c2cc(S(=O)(=O)N(C)C)ccc21	0%	-1	15%	-2%	1%	30%
CC1(C)CC2CC(C)(CN2C(=O)COc2cccc3ccccc23)C1 (stereo not given)	?	?	?	-11%	-10%	-2%
COc1ccccc1-c1csc(C(C)(O)c2cccc(F)c2)n1 (stereo not given)	16µM*	27	13µM*	/	-51%	?
Cc1ccc(S(=O)(=O)N2CCN(C(=O)n3ccnc3)CC2)cc1	12µM*	-15	0.65µM*	-3%	-4%	0%
[O-]/C(=C(\C(=S)Nc1cccc2ccccc12)[n+]1cccc(CO)c1)c1ccc(Cl)s1	-23%	0	-23%	-7%	-111%	?
CCCN(CCC)C(=O)c1ccc2c(c1)OCO2	-29%	5	-30%	2%	-2%	-20%
COCCNC(=O)CSc1nc(-c2ccc(F)cc2)[nH]c1-c1ccc(Cl)cc1	26µM*	/	?	/	-33%	?
CCOc1ccc(CC(=O)NCCc2csc(-c3ccc(C)cc3)n2)cc1	21µM*	/	?	/	-8%	0%
O=S(=O)(O)c1cc(O)c2cc(Nc3ccccc3)ccc2c1	-23%	2	-11%	335%	5%	-18%
SMILES	DT40 TDP1 no CPT	IL-1B inflam inh	TDP1 cell CPT	ASM inhibitor	HepG2 tox	TGFb inhibitor
CCOc1cc2[nH]c(=S)n(Cc3ccc(C(=O)NCCCN4CCOCC4)cc3)c(=O)c2cc1OCC	18µM*	0	?	0%	-4%	-1%
O=C(COc1ccccc1CNCc1ccccc1)Nc1ccccc1	18µM*	-21	?	2%	-44%	-5%
Cc1ccc(NC(=O)c2cc(-c3ccccc3)n[nH]2)cc1	15%	-75*	-12%	-2%	2%	-1%
CC(=O)c1c(C)nn(CC(O)COc2ccc3ccccc3c2)c1C (stereo not given)	26µM*	-14	?	-3%	-21%	1%
Cc1ccc(C(C)C)c(OCCCN2CCc3ccccc3C2)c1	?	26	?	0%	-47%	?
CC(=O)N1CCN(S(=O)(=O)c2c(C)n(C)c(=O)n(C)c2=O)CC1	-3%	12	22%	-4%	3%	17%
Cc1nc(-c2ccc(F)cc2)c(CC(=O)N(C)CC(=O)Nc2ccccc2Cl)s1	?	0	?	2%	-11%	-22%
CCCCCC(=O)NC(NC(=S)Nc1ccc(S(N)(=O)=O)cc1)C(Cl)(Cl)Cl (stereo not given)	-5%	-2	3%	-14%	-13%	24%
COC(=O)c1sc2ccccc2c1NC(=O)c1ccc(S(=O)(=O)N2CC(C)CC(C)C2)cc1 (stereo not given)	18µM*	13	21µM*	/	-40%	-5%
COc1ccc(NC(=S)NC(NC(=O)c2cccc(C)c2)C(Cl)(Cl)Cl)c([N+](=O)[O-])c1 (stereo not given)	?	-10	?	-16%	-37%	-13%
Cc1cc(OCc2cc(C(=O)N3CCCCCC3)no2)cc(C)c1Cl	?	0	15µM*	-8%	-8%	?
O=C(NN=Cc1ccc2c(c1)CCC2)c1ccccc1[N+](=O)[O-]	18µM*	3	23µM*	/	-19%	-2%
